High-throughput results deposited in PubChem by National Center for Advancing Translational Sciences (NCATS).
VACV mCherry inh – qHTS for Stage-Specific Inhibitors of Vaccinia Orthopoxvirus: mCherry Reporter Primary qHTS; Vaccinia virus mCherry reporter infection, fluorescence; Potency, µM (top dose mostly 36.5 µM), for inactives: at the highest dose activity change, negative = inhibition, actives largely listed as inhibitors; actives 0.63% (n = 310,000); calls by dose curve; tested in A549 cells; note: potency is the fitted concentration of half-maximal effect; nearly all actives have a fitted effect of over 35% in size
VACV Venus inh – qHTS for Stage-Specific Inhibitors of Vaccinia Orthopoxvirus: Venus Reporter Primary qHTS; Vaccinia virus Venus reporter expression, fluorescence; Potency, µM (top dose mostly 36.5 µM), inactives show at the top dose activity change, negative = inhibition, usual class: inhibitors; actives 0.46% (n = 330,000); AID 720580, 2013; calls by dose curve; tested in A549 cells; note: potency is the fitted concentration of half-maximal effect; nearly all actives have a fitted effect of over 30% in size
HCMV antiviral – qHTS Assay for inhibitors of the human cytomegalovirus (HCMV); actives 4.5% (n = 410,000); HFF cells, HCMV-luciferase reporter, 72 h; stronger effect = lower value; activity change, negative = inhibition, % at 57.5 µM; in the data active = activity change below about -60%; inconclusive = no clear call, values can overlap the other calls; inactive = above about -39%
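Compounds were evaluated in HFFs infected with an HCMV luciferase reporter virus (MOI 1 PFU/cell). Luciferase in lysates collected 72 h post infection served as the replication measure.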
FBPA Giardia inh – qHTS Assay for Inhibitors of Fructose-1,6-bisphosphate Aldolase from Giardia Lamblia. A8B2U2. purified Giardia FBPA. Potency, µM (series often up to 59.6 µM), for the others: at the highest dose activity, negative = inhibition, hits mostly inhibitors. actives 0.71% (n = 290,000). AID 2451, 2010; note: potency is the fitted concentration of half-maximal effect; nearly all actives have a fitted effect of over 55% in size
Target sequence (A8B2U2 whole entry, looked up): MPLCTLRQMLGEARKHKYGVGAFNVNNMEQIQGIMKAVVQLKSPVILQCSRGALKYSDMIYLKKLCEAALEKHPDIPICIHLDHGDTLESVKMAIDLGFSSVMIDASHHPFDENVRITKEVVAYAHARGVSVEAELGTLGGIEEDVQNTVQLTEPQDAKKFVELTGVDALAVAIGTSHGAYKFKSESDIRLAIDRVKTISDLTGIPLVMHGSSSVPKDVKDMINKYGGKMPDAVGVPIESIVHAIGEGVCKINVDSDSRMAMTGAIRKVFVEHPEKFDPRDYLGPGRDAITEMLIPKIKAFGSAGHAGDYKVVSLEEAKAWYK
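40 nM FBPA preincubated 10 min at RT with compound (up to 57.5 uM final), then substrate plus GAPDH/TPI/NAD/arsenate coupling and diaphorase/resazurin added. Fluorescence read after 20 min at RT, 525/598 nm.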
HCV inh – qHTS Assay for Inhibitors of Hepatitis C Virus (HCV) | Huh7.5.1 HCVcc-Cre infection, luciferase reporter, 44 h | Potency, µM (top dose mostly 41.8 µM), for the others: at the highest dose activity change, negative = inhibition, most hits filed as inhibitors | actives 3.4% (n = 340,000); note: potency is the fitted concentration of half-maximal effect
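Reporter virus HCVcc-Cre (~0.5 moi) infects cells exposed to compound; seeding density 1,000 cells/well with 4 h settling beforehand. Luminescence, 15 sec read, taken 44 h post-infection following a 15 min RT substrate incubation.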
FMDV antiviral – High Throughput Screening for Foot and Mouth Disease Virus Antivirals; actives 1.2% (n = 410,000); FMDV antiviral cell-based qHTS; Potency, µM (highest dose often 57.9 µM), inactives show at the highest dose activity change, negative = inhibition, usual class: inhibitors; calls by dose curve; tested in HEK293T cells; note: read-out not given here; potency is the fitted concentration of half-maximal effect; nearly all actives have a fitted effect of over 45% in size
An asterisk follows results filed as active. Compounds with a hit are over-represented: about 7.5% of the library has one in this group of screens. Unless noted, calls come from the whole dose curve; as a rule, active = well fitted curve in the direction sought with a large enough effect; inconclusive = small, poorly fitted or top-dose-only effect, or another doubt; inactive = no such curve, though single readings can be large; an effect the other way counts as inactive or inconclusive. % is set by controls: 0 for no effect and ±100 for the full control effect.

What do the screens show for `CCc1cc(-c2[nH]ncc2-c2ccc(OC)cc2)c(O)cc1O`?
VACV mCherry inh: inconclusive; VACV Venus inh: inconclusive; HCMV antiviral: -98*; FBPA Giardia inh: 14%; HCV inh: 4µM*; FMDV antiviral: 11µM*

Results for O=C(NCc1ccccc1Cl)c1ccc(-n2cnc3cccnc32)cc1 ?
VACV mCherry inh: -9%; VACV Venus inh: 6%; HCMV antiviral: -94*; FMDV antiviral: 4%

What do the screens show for `O=C(c1ccc(S(=O)(=O)c2ccccc2)cc1)N1CCc2ccccc2C1`?
VACV mCherry inh: -3%; VACV Venus inh: 5%; HCMV antiviral: 0; FBPA Giardia inh: 1%; HCV inh: -18%; FMDV antiviral: 0%

Results for CCn1nc(C)cc1C(=O)N(C)C1CCCN(Cc2ccccc2F)C1 (stereo not given) ?
VACV mCherry inh: -13%; VACV Venus inh: -7%; HCMV antiviral: 7; FBPA Giardia inh: 2%; FMDV antiviral: -13%

Results for CCc1nc(-c2cc(S(=O)(=O)N3CCN(c4ccc(F)cc4)CC3)ccc2OC)no1 ?
VACV mCherry inh: -15%; VACV Venus inh: -7%; HCMV antiviral: 3; FMDV antiviral: 9%

What do the screens show for `COc1ccc(CN2C(=O)C(CC(=O)NCCCN(C)C)CC(C(=O)N(C)C)=C2C)cc1` (stereo not given)?
VACV mCherry inh: -7%; VACV Venus inh: 2%; HCMV antiviral: -16; FMDV antiviral: -21%

Results for Cc1ccc(-c2nc3ccccn3c2Nc2ccc3c(c2)OCO3)o1 ?
VACV mCherry inh: -19%; VACV Venus inh: -5%; HCMV antiviral: -101*; FMDV antiviral: -23%

How did CC(C)C[C@@H](C=O)NC(=O)[C@H](CC(C)C)NC(=O)[C@H](CC(C)C)NC(=O)OCc1ccccc1 do in these assays?
VACV mCherry inh: inactive; VACV Venus inh: -10%; FMDV antiviral: -17%

How did Cc1ccc(S(=O)(=O)N(C)CC(=O)N2CCN(Cc3ccc4c(c3)OCO4)CC2)cc1 do in these assays?
VACV mCherry inh: -23%; VACV Venus inh: -9%; HCMV antiviral: -3; FBPA Giardia inh: 10%; HCV inh: inconclusive; FMDV antiviral: -15%

What do the screens show for `C(=N\Nc1nncc2ccccc12)/c1ccccn1`?
VACV mCherry inh: 10µM*; VACV Venus inh: inconclusive; HCMV antiviral: -98*; FBPA Giardia inh: -17%; HCV inh: 3.2µM*; FMDV antiviral: inconclusive

How did COc1ccc2c(c1)c(=O)c(S(=O)(=O)c1ccc(F)cc1)cn2Cc1ccccc1Cl do in these assays?
VACV mCherry inh: -3%; VACV Venus inh: -3%; HCMV antiviral: 3; FMDV antiviral: -15%

Results for CN(C(=O)CCl)C1CCCc2ccccc21 (stereo not given) ?
HCMV antiviral: 5; FBPA Giardia inh: -8%; HCV inh: inconclusive; FMDV antiviral: 16µM*

Results for O=C(Nc1cccnc1)c1ccccc1-c1nc(-c2ccccc2F)no1 ?
HCMV antiviral: -13; FBPA Giardia inh: -1%; HCV inh: inconclusive; FMDV antiviral: 6%

Results for C=CCN(c1ccc(C(=O)Nc2ccc(C)c(C)c2)cc1)S(C)(=O)=O ?
VACV mCherry inh: -27%; VACV Venus inh: -27%; HCMV antiviral: -69*; FBPA Giardia inh: -2%; HCV inh: inconclusive; FMDV antiviral: inconclusive

Results for CCN(Cc1ccccc1)Cc1ccc(OCc2ccccc2)c(OC)c1 ?
HCMV antiviral: 42; FBPA Giardia inh: inconclusive; HCV inh: -1%; FMDV antiviral: -30%
